The text below walks through data of publication PMC5540273 (PLoS ONE, 2017).
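Further: KINOMEscan kinase panel screen.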

The subject of the first test is T1, MEK5.
T1 construct: gene MAP2K5
Conditions: concentration: 1 μM,replicates: in singlicate; n = 1.
Regarding `C[C@@H](Oc1cc(-n2cnc3cc(-c4ccncc4)ccc32)sc1C(N)=O)c1ccccc1Cl` [GSK479719], the “%Inh” value was 21%.
As to `COc1cc2c(Nc3ccc(NC(=O)c4ccccc4)cc3)ncnc2cc1OCCCN1CCOCC1` [GSK301329], the “%Inh” value is 99.9%.
Same read-out and setting: to `Cc1cccc(-c2nc(Nc3ccncc3)c3sccc3n2)n1` [GW869641] belongs 58%.
On the same count and under the same terms, to `Cl.Cl.NC[C@H](CC1CCCCC1)NC(=O)c1ccc(-c2ccnc3[nH]ccc23)s1` [GSK1581428] belongs 52%; to `Cc1ccc(Nc2ccnc(Nc3ccc4c(c3)CS(=O)(=O)C4)n2)cc1O.Cl` [GW579362], 99.8%; to `CCOC(=O)N1CCC(n2cnc(-c3ccc(F)cc3)c2-c2ccnc(N)n2)CC1` [SB-219952], 29%.
Consider `CS(=O)(=O)c1cccc(CNc2nc(Nc3ccc4c(c3)[C@@H]3C[C@@H]4CNC3=O)ncc2C(F)(F)F)c1`, for which the “%Inh” value came out at 94.5%.
Still for that read-out and setting: to `O=C(Nc1ccc(Oc2ccc3nc(NC(=O)C4CC4)cn3n2)c(F)c1)c1cccn(-c2ccccc2)c1=O` belongs 97%.
As to `Cc1ccc(C(=O)Nc2ccc(Oc3ccc4nc(NC(=O)C5CC5)cn4c3)c(F)c2)c(=O)n1-c1ccccc1`, the “%Inh” value is given as 98.9%.
On the same count and under the same terms, under `CCN1CCN(CCCC(=O)Nc2n[nH]c3nc(-c4ccc(O)cc4)c(Br)cc23)CC1` [SB-731579] stands 42%; under `COC(=O)c1cccc(NC(=O)NC2CCN(c3ccnc(Nc4cc(OC)c(OC)c(OC)c4)n3)C2)c1` (centres unmarked) [GSK1379767], 98.8%; under `Cn1cc(-c2cccc3c(N)c(C(N)=O)nnc23)cn1`, 41%.
`Cn1ccc2ncnc(Oc3ccc(NC(=O)Nc4cccc(C(F)(F)F)c4)c(F)c3)c21`: the “%Inh” value is 35%.
`COc1cc(Nc2nccc(N3CCC(NC(=O)c4cccc(C#N)c4)C3)n2)cc(OC)c1OC` (centres unmarked) [GSK1379751]: the “%Inh” value came to 85%.
The same measure, in the same setting: under `c1ccc(Oc2ccc(Nc3ccnc4ccc(-c5ccccn5)cc34)cc2)cc1` [GW407034] stands 99.9%; under `C[C@@H](Oc1cc(-n2cnc3cc(-c4cnn(C)c4)ccc32)sc1C(N)=O)c1ccccc1Cl` [GSK580432], 42%.
On to `FC(F)(F)c1cc(Br)cc(Nc2nccc(-c3cnn4ncccc34)n2)c1` [GW810578], for which the “%Inh” value was 35%.
On the same count and under the same terms, under `COc1cccc(CNC(=O)NC2CCN(c3ccnc(Nc4cc(OC)c(OC)c(OC)c4)n3)C2)c1` (centres unmarked) [GSK1379765] stands 99.9%; under `Cc1n[nH]c2cc(Nc3ccnc(Nc4cccc(CN5CCOCC5)c4)n3)ccc12` [GW682569], 98.6%.
On the same count and under the same terms, under `O=C(NCC1CC1)c1ccc(-c2cc(C(=O)NC3CC3)ccc2F)cc1` [GW810445] stands 0%; under `Cc1nnc(-c2ccc3occ(-c4ccc(S(C)=O)cc4)c3n2)o1` (centres unmarked), 0%; under `COC(=O)c1cccc(NC(=O)NC2CCN(c3ccnc(NCc4ccc(F)cc4)n3)CC2)c1` [GSK1379860], 8%.
As for `Cc1cccc2c(-c3ccncc3)c(-c3ccc(F)cc3)nn12.Cl` [GW461487], the “%Inh” value amounted to 6%.
As for `O=C(Nc1n[nH]c2cc(-c3ccco3)ccc12)C1CC1` [SB-737447], the “%Inh” value is recorded as 76%.
On the same count and under the same terms, to `CN(c1ccccc1CNc1nc(Nc2ccc3c(c2)CC(=O)N3)ncc1C(F)(F)F)S(C)(=O)=O` belongs 17%; to `CC(=O)Nc1nc2cnc(Nc3cc(NC(=O)c4cccc(CC(C)(C)C#N)c4)ccc3C)nc2s1`, 46%; to `COc1ccc(Nc2nccc(N3CCC(NC(=O)c4cccc(C#N)c4)C3)n2)cc1` (centres unmarked) [GSK1379730], 8%.
The same measure, in the same setting: under `CS(=O)c1ccc(-c2coc3ccc(-c4n[nH]c(=O)o4)cc23)cc1` (centres unmarked) stands 17%.
Consider `CS(=O)(=O)Nc1ccc(-c2ccnc3[nH]ccc23)cc1` [GSK993273], for which the “%Inh” value was 67%.
Consider `Cn1ccc2ncnc(Oc3ccc(NC(=O)Nc4cnn(C(C)(C)C)c4)c(Cl)c3)c21`, for which the “%Inh” value came to 18%.
On to `Cl.c1ccc(Oc2ccc(Nc3ccnc4cc(-c5ccc(CN6CCNCC6)o5)ccc34)cc2)nc1` [GW567142], for which the “%Inh” value is on record as 99.9%.
Take `CSc1nccc(-c2c(-c3ccc(F)cc3)ncn2CCCN2CCOCC2)n1.Cl` [SB-217146]: the “%Inh” value came to 36%.
On the same count and under the same terms, to `C[C@@H](Oc1cc(-n2cnc3ccc(-c4ccncc4)cc32)sc1C(N)=O)c1ccccc1Cl` [GSK483724] belongs 78%; to `Nc1nccc(-c2ccc3c(N)n[nH]c3c2)n1` [GSK1034945], 38%.
As to `CC(C(=O)NC1CCN(c2ccnc(Nc3ccc(F)cc3)n2)C1)c1ccc(Cl)cc1` (centres unmarked) [GSK1379713], the “%Inh” value is 7%.
On the same count and under the same terms, under `C[C@@H]1CCN(C(=O)N2CCCC2)C[C@@H]1N(C)c1ncnc2[nH]ccc12` stands 38%; under `NC(=O)c1ccc(-c2cc3ncnc(SCC(=O)O)c3s2)cc1`, 38%.

For another test, the system named is T2, MEK6.
T2 construct: gene MAP2K6
Conditions: concentration: 1 μM,replicates: in singlicate; n = 1.
As for `C[C@@H](Oc1cc(-n2cnc3cc(-c4ccncc4)ccc32)sc1C(N)=O)c1ccccc1Cl` [GSK479719], the “%Inh” value worked out at 0%.
On to `COc1cc2c(Nc3ccc(NC(=O)c4ccccc4)cc3)ncnc2cc1OCCCN1CCOCC1` [GSK301329], for which the “%Inh” value was determined as 0%.
In the case of `Cc1cccc(-c2nc(Nc3ccncc3)c3sccc3n2)n1` [GW869641], the “%Inh” value stood at 10%.
As for `Cl.Cl.NC[C@H](CC1CCCCC1)NC(=O)c1ccc(-c2ccnc3[nH]ccc23)s1` [GSK1581428], the “%Inh” value amounted to 27%.
Same read-out and setting: to `Cc1ccc(Nc2ccnc(Nc3ccc4c(c3)CS(=O)(=O)C4)n2)cc1O.Cl` [GW579362] belongs 46%; to `CCOC(=O)N1CCC(n2cnc(-c3ccc(F)cc3)c2-c2ccnc(N)n2)CC1` [SB-219952], 1%; to `CS(=O)(=O)c1cccc(CNc2nc(Nc3ccc4c(c3)[C@@H]3C[C@@H]4CNC3=O)ncc2C(F)(F)F)c1`, 5%.
For `O=C(Nc1ccc(Oc2ccc3nc(NC(=O)C4CC4)cn3n2)c(F)c1)c1cccn(-c2ccccc2)c1=O`, the “%Inh” value was found to be 0%.
With `Cc1ccc(C(=O)Nc2ccc(Oc3ccc4nc(NC(=O)C5CC5)cn4c3)c(F)c2)c(=O)n1-c1ccccc1`, the “%Inh” value worked out at 0%.
The same measure, in the same setting: under `CCN1CCN(CCCC(=O)Nc2n[nH]c3nc(-c4ccc(O)cc4)c(Br)cc23)CC1` [SB-731579] stands 0%; under `COC(=O)c1cccc(NC(=O)NC2CCN(c3ccnc(Nc4cc(OC)c(OC)c(OC)c4)n3)C2)c1` (centres unmarked) [GSK1379767], 4%; under `Cn1cc(-c2cccc3c(N)c(C(N)=O)nnc23)cn1`, 0%.
As for `Cn1ccc2ncnc(Oc3ccc(NC(=O)Nc4cccc(C(F)(F)F)c4)c(F)c3)c21`, the “%Inh” value was determined as 0%.
As to `COc1cc(Nc2nccc(N3CCC(NC(=O)c4cccc(C#N)c4)C3)n2)cc(OC)c1OC` (centres unmarked) [GSK1379751], the “%Inh” value was 0%.
On the same count and under the same terms, under `c1ccc(Oc2ccc(Nc3ccnc4ccc(-c5ccccn5)cc34)cc2)cc1` [GW407034] stands 0%; under `C[C@@H](Oc1cc(-n2cnc3cc(-c4cnn(C)c4)ccc32)sc1C(N)=O)c1ccccc1Cl` [GSK580432], 15%.
`FC(F)(F)c1cc(Br)cc(Nc2nccc(-c3cnn4ncccc34)n2)c1` [GW810578]: the “%Inh” value worked out at 12%.
On the same count and under the same terms, to `COc1cccc(CNC(=O)NC2CCN(c3ccnc(Nc4cc(OC)c(OC)c(OC)c4)n3)C2)c1` (centres unmarked) [GSK1379765] belongs 0%.
The same measure, in the same setting: to `Cc1n[nH]c2cc(Nc3ccnc(Nc4cccc(CN5CCOCC5)c4)n3)ccc12` [GW682569] belongs 0%; to `O=C(NCC1CC1)c1ccc(-c2cc(C(=O)NC3CC3)ccc2F)cc1` [GW810445], 5%.
With `Cc1nnc(-c2ccc3occ(-c4ccc(S(C)=O)cc4)c3n2)o1` (centres unmarked), the “%Inh” value came out at 0%.
In the case of `COC(=O)c1cccc(NC(=O)NC2CCN(c3ccnc(NCc4ccc(F)cc4)n3)CC2)c1` [GSK1379860], the “%Inh” value is 0%.
On the same count and under the same terms, to `Cc1cccc2c(-c3ccncc3)c(-c3ccc(F)cc3)nn12.Cl` [GW461487] belongs 0%.
As to `O=C(Nc1n[nH]c2cc(-c3ccco3)ccc12)C1CC1` [SB-737447], the “%Inh” value came to 0%.
The same measure, in the same setting: under `CN(c1ccccc1CNc1nc(Nc2ccc3c(c2)CC(=O)N3)ncc1C(F)(F)F)S(C)(=O)=O` stands 93.9%.
For the compound `CC(=O)Nc1nc2cnc(Nc3cc(NC(=O)c4cccc(CC(C)(C)C#N)c4)ccc3C)nc2s1`, the “%Inh” value was found to be 0%.
For `COc1ccc(Nc2nccc(N3CCC(NC(=O)c4cccc(C#N)c4)C3)n2)cc1` (centres unmarked) [GSK1379730], the “%Inh” value is on record as 0%.
Consider `CS(=O)c1ccc(-c2coc3ccc(-c4n[nH]c(=O)o4)cc23)cc1` (centres unmarked), for which the “%Inh” value is given as 0%.
The same measure, in the same setting: to `CS(=O)(=O)Nc1ccc(-c2ccnc3[nH]ccc23)cc1` [GSK993273] belongs 16%; to `Cn1ccc2ncnc(Oc3ccc(NC(=O)Nc4cnn(C(C)(C)C)c4)c(Cl)c3)c21`, 0%; to `Cl.c1ccc(Oc2ccc(Nc3ccnc4cc(-c5ccc(CN6CCNCC6)o5)ccc34)cc2)nc1` [GW567142], 16%.
Same read-out and setting: to `CSc1nccc(-c2c(-c3ccc(F)cc3)ncn2CCCN2CCOCC2)n1.Cl` [SB-217146] belongs 15%.
Regarding `C[C@@H](Oc1cc(-n2cnc3ccc(-c4ccncc4)cc32)sc1C(N)=O)c1ccccc1Cl` [GSK483724], the “%Inh” value came to 0%.
Still for that read-out and setting: under `Nc1nccc(-c2ccc3c(N)n[nH]c3c2)n1` [GSK1034945] stands 0%; under `CC(C(=O)NC1CCN(c2ccnc(Nc3ccc(F)cc3)n2)C1)c1ccc(Cl)cc1` (centres unmarked) [GSK1379713], 0%.
The same measure, in the same setting: under `C[C@@H]1CCN(C(=O)N2CCCC2)C[C@@H]1N(C)c1ncnc2[nH]ccc12` stands 20%.
In the case of `NC(=O)c1ccc(-c2cc3ncnc(SCC(=O)O)c3s2)cc1`, the “%Inh” value is listed as 0%.
